GDH-TPI inh: inhibits GDH-TPI coupling enzymes, artifact for Mtb FBA screen; GDH-TPI coupled enzyme counterscreen, NADH absorbance; inhibition, % at 4.8 µM; actives 1.2% (n = 360,000); in the data active means inhibition above about 30%;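 further: 0% = DMSO wells and 100% = wells lacking the enzyme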
Rv3671c protease: Rv3671c (M. tuberculosis) protease inhibition. P9WHR9. inhibition, % at 5.96 µM. actives 0.048% (n = 320,000). AID 2606; in the data active means inhibition above about 38%;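 further: extracellular domain of Rv3671c used as enzyme; 0% = enzyme with DMSO and 100% = no enzyme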
UGM FP inh: Mtb UDP-galactopyranose mutase inhibition. P9WIQ1. purified UGM, fluorescence polarization probe displacement. inhibition, % at 10 µM. actives 0.06% (n = 320,000); in the data active means inhibition above about 10%, passing the limit was not always enough
RecA intein inh: blocks M. tuberculosis RecA intein splicing; P9WHJ3; cell-free RecA intein splicing, fluorescence; inhibition, % (test concentration not listed); actives 0.75% (n = 290,000); in the data active means inhibition above about 30%;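 further: 0% = vehicle wells and 100% = reference inhibitor control wells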
FBA Mtb inh: inhibits M. tuberculosis FBA enzyme; P9WQA3; purified M. tuberculosis FBA, fluorescence read-out; inhibition, % at 1 µM; actives 2.3% (n = 360,000); AID 588726; in the data active means inhibition above about 27%;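 further: 0% = vehicle and 100% = reference inhibitor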
Vc quorum ag: induces V. cholerae light production without autoinducers; AID 588436; activation, % at 18.7 µM; actives 0.16% (n = 350,000); V. cholerae BH1578 lux reporter, luminescence, 6 h; in the data active means activation mostly above about 9.7%, no sharp cut-off
Numbers without * were called inactive; i = inactive; . = no result given; + = active, no number. This is a sample that favours compounds with a hit; in the whole collection about 4.1% have one here.

SMILES | GDH-TPI inh | Rv3671c protease | UGM FP inh | RecA intein inh | FBA Mtb inh | Vc quorum ag
C[C@H]1CN([C@@H](C)CO)C(=O)Cc2cc(NC(=O)C3CC3)ccc2O[C@H]1CN(C)Cc1ccc(C(=O)O)cc1 | 9 | 4 | 2 | . | 2 | -1
CCc1ccc2oc(-c3ccc(OC)cc3)cc(=Nc3c(C)n(C)n(-c4ccccc4)c3=O)c2c1 | 20 | -6 | 1 | 3 | + | 1
O=C(O)c1ccc(/C=N/NC(=O)c2cc3c(ccc4ccccc43)o2)cc1 | 57* | -5 | 1 | -6 | -2 | 0
COc1cc(/C=N/NC(=O)c2sc(N)c(C#N)c2C)cc(Br)c1O | 38* | -36 | 0 | 2 | 0 | i
CC(C)Sc1nc(N)c2c3c(sc2n1)CN(C)CC3 | 23 | 1 | -1 | -6 | 26 | -1
CCc1cc(C(=O)COc2ccccc2F)c(O)cc1O | 38* | 1 | 0 | 7 | -5 | i
CN(C)/C=N/c1ncc(C(=O)c2ccccc2)s1 | 32* | 7 | -6 | 0 | 1 | .
O=C(NCCc1ccccc1F)C1CC(=O)N(c2cccc(C(F)(F)F)c2)C1 (centres undefined) | 5 | . | . | . | -1 | i
COc1ccccc1N1CCN(C(=O)c2noc(C(C)C)c2[N+](=O)[O-])CC1 | 2 | 13 | 0 | -9 | -2 | 0
CCCCN(C)Cc1c(O)ccc2c(=O)c(-c3ccccc3OC)coc12 | 41* | 1 | 1 | -2 | 163* | i
CCN1CCCC1CNC(=O)c1ccc2c(c1)NC(=O)/C(=C\c1ccccc1Cl)S2 (centres undefined) | 7 | . | . | . | -2 | 0
COc1cc(/C=C/c2nc3ccccc3c(=O)n2-c2cccc(O)c2)ccc1O | 47* | 2 | -2 | -4 | -4 | -1
Cc1ccsc1C(=O)NN=C1CCCCCC1 | 9 | 2 | 2 | 1 | 3 | i
O=C(N[C@@H](Cc1ccccc1)C(=O)N1CCN(S(=O)(=O)c2cccc(F)c2)CC1)c1ccco1 | -4 | -14 | 1 | . | 0 | 1
Cc1cc(Cl)ccc1C(O)c1ncc(-c2cccc3ccccc23)[nH]1 (centres undefined) | 7 | . | . | . | 23 | 0
COc1cc(O)oc1C=Nc1ccc(Cl)cc1 | 13 | -18 | -2 | . | -3 | 26*
CC(N=Cc1c(O)n(C2CC2)c(=S)[nH]c1=O)c1ccccc1 (centres undefined) | 35* | -6 | 0 | 1 | -3 | -1
COCCCn1c(C(=O)NCCN2CCOCC2)cc2c(=O)n3ccccc3nc21 | 10 | -3 | 1 | -390 | + | i
CCCCn1c(-c2ccccc2C)nc2cc3[nH]c(=O)c(C(C)C)nc3cc21 | 7 | 6 | 1 | 10 | 27 | 8
O=C(O)Cc1ccc2oc(-c3ccccn3)nc2c1 | 5 | -2 | -1 | -1 | 2 | i
O=C(Oc1ccc(Br)cc1C(=S)N1CCCCC1)c1cc([N+](=O)[O-])cc([N+](=O)[O-])c1 | 4 | -5 | 3 | 64* | -1 | 1
CCc1nc2sc(C(C)=O)c(N)c2c2c1CCCC2 | 10 | -11 | -2 | -66 | 19 | -1
COC(=O)c1ccccc1-c1ccc(C=O)o1 | 8 | -2 | 0 | . | 3 | 0
Cc1cccc(-c2ocnc2C(=O)N2CCN(C(=O)c3cccs3)CC2)c1 | -5 | -8 | -1 | 1 | 6 | 0
CC1CC(C)CN(C(=O)c2ccc3c(c2)N(Cc2ccccc2)CCS3)C1 (centres undefined) | 8 | 9 | 3 | 35* | 10 | 0
SMILES | GDH-TPI inh | Rv3671c protease | UGM FP inh | RecA intein inh | FBA Mtb inh | Vc quorum ag
CCCn1c(-c2ccc[nH]c2=O)nc2cc(C)c(C)cc21 | 2 | 6 | 0 | -3 | 115* | i
C/C(=N\N1CCN(C)CC1)c1ccc(Cl)c(Cl)c1 | 1 | -5 | 2 | 1 | 2 | i
CC(=O)Nc1cc2c3ccccc3n(C)c2cc1[N+](=O)[O-] | 15 | . | . | . | -2 | -2
Cc1ccccc1/C=N/Nc1nc2ccccc2[nH]1 | 12 | 8 | 0 | -1 | 189* | 0
Nc1ccc(C(=O)N/N=C\C=C\c2ccc([N+](=O)[O-])cc2)cc1 | 47* | -3 | -1 | 0 | -3 | 0
O=C(COc1ccc2c(c1)OCO2)Nc1nccs1 | -7 | -2 | 0 | -2 | 3 | 0
Cc1ccc(S(=O)(=O)N2CCOCC2)cc1C(=O)N1CCN(S(=O)(=O)c2ccccc2F)CC1 | 9 | . | . | . | 1 | -1
O=S(=O)(Nc1cccc(-n2cnnn2)c1)c1ccc(F)cc1 | -2 | . | . | . | 3 | 7
CCc1ccc[n+](-c2[nH]c(=O)sc2/C=N/N=C(\[O-])c2cccnc2)c1 | 39* | -2 | -2 | 1 | -5 | 0

From PubChem
